The results in this text go back to PubChem BioAssay (EPA / NIEHS).

Records with an inconclusive call do not appear. Calls of active or inactive are those of the source. How the source made its calls: active means hit-call score of the fitted dose curve at least 0.9, where 1 is the maximum; inconclusive means response in the unintended direction; inactive means score below 0.9.

Cytochrome P450 2C19 (Homo sapiens), sequence (P33261 whole entry, looked up): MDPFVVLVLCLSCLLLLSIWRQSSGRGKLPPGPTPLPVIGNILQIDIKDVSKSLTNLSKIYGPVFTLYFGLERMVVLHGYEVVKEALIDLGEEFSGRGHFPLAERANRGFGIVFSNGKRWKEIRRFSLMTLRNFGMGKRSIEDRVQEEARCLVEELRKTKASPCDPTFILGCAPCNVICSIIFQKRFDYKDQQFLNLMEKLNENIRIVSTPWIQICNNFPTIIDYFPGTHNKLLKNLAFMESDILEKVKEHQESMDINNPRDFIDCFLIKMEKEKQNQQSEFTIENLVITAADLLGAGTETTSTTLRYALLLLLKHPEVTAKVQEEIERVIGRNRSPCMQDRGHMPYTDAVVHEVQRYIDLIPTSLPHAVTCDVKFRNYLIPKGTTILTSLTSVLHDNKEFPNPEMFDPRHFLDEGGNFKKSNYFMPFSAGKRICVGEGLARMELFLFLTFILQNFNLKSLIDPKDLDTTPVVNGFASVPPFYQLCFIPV

Read-out in this assay: Cytochrome P450 2C19 (Homo sapiens) (UniProt P33261)
The experiment in a line: CLD_CYP2C19_48hr: CellzDirect (CLD) Gene Expression Assay for xenobiotic metabolism (CYP2C19) at 48 hours (AID 2283700).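 Further: fitted upward so actives raise CYP2C19 mRNA above the 0.2% DMSO vehicle.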 As to the method:
CLD_48hr is a cell-based, multiplexed-readout assay that uses hepatocyte, a human liver primary cell, with measurements taken at 48 hours after chemical dosing in a 96-well plate.CLD_CYP2C19_48hr is one of 16 assay component(s) measured or calculated from the CLD_48hr assay. It is designed to make measurements of mRNA induction, a form of inducible reporter, as detected with chemiluminescence signals by Quantitative Nuclease Protection Assay (qNPA) technology.Data from the assay component CLD_CYP2C19_48hr was analyzed at the endpoint, CLD_CYP2C19_48hr, in the positive analysis fitting direction relative to DMSO as the negative control and baseline of activity. Using a type of inducible reporter, gain-of-signal activity can be used to understand changes in the reporter gene as they relate to the gene CYP2C19. Furthermore, this assay endpoint can be referred to as a primary readout. To generalize the intended target to other relatable targets, this assay endpoint is annotated to the cyp intended target family, where subfamily is xenobiotic metabolism.
Human hepatocyte cultures were treated daily for two consecutive days with fresh dosing solutions containing appropriate concentrations of the 320 ToxCast chemicals (chemical identities were blinded to CellzDirect and other ToxCast collaborators), vehicle control (0.2% DMSO), and positive control inducers as summarized in Table 1. Due to the large number of treatment groups and chemicals examined, the ToxCast chemicals were divided into two groups (spanning two independent cultures of hepatocytes from separate donor preparations (Hu778: ToxCast plates 1 and 2; Hu776: ToxCast plates 3 and 4). Each preparation of human hepatocyte cultures was treated with respective vehicle control, medium only control, set of six positive controls/reference chemicals for the five hepatic receptor pathways, and a subset of eight of the ToxCast chemicals (indoxacarb, pyrithiobac-sodium, norflurazon, cyhalofop-butyl, methomyl, thiram, acetochlor, and propiconazole). These replicate data, coupled with internal replicates designed within the blinded ToxCast chemical library, provided additional data to evaluate interindividual differences between hepatocyte preparations and their potential impact on chemical profiles.Cell morphology and integrity were evaluated using phase-contrast microscopy as an indicator of hepatocyte cell health (Tyson & Green, 1987). Cultures for each treatment group (i.e., media, vehicle [0.2% DMSO], positive control inducers [multiple concentrations], and the ToxCast chemicals [multiple concentrations]) were observed and cell morphology was assessed relative to vehicle control cultures at each harvest time point (0, 6, 24, or 48 h). […] Images were evaluated at the conclusion of the study to assess changes in cell integrity and account for the effects of chemical exposure on uncharacteristic changes in concentration-dependent gene expression profiles. The results from these determinations of apparent cytotoxicity were annotated (yes/no) alongside the corresponding qNPA data for reference.At the conclusion of each treatment period, hepatocyte cultures (96-well) were washed with 1 volume of HBSS, lysed by addition of 25 ul ArrayPlate lysis buffer (HTG, Tucson, AZ), and 70 ul/well of Denaturation Oil, denatured by incubation at 95C for 10 min, and frozen at approximately -70C until analysis by nuclease protection assay (qNPA) (Roberts et al., 2007). For qNPA analysis, cell lysates were thawed at 50C for approximately 30 min, qNPA probes were added, and samples were incubated at 95C for 10 min to begin the detection process by denaturing the target RNA, dissociating the duplexes and secondary structure hybridization. At the conclusion of the hybridization period, S1 nuclease reagent was added to each sample to digest all nonprotected nucleotides at 50C for 60-90 min. […]
On to `CCCCNC(=O)n1c(NC(=O)OC)nc2ccccc21`, for which the molecule was classed as inactive.

As for `COP(N)(=O)SC` (centres undefined), the molecule was classed as inactive.

Consider `CS/C(C)=N/OC(=O)N(C)SN(C)C(=O)O/N=C(\C)SC`, for which the outcome was inactive.

As to `N#CC(CCc1ccc(Cl)cc1)(Cn1cncn1)c1ccccc1` (centres undefined), the molecule was classed as inactive.

With `COc1nc(NC(C)C)nc(NC(C)C)n1`, the call was inactive.

On to `CC(C)(C)c1ccc(CSc2cnn(C(C)(C)C)c(=O)c2Cl)cc1`, for which the result was inactive.

As to `COc1nc(C)nc(NC(=O)NS(=O)(=O)c2ccccc2Cl)n1`, the outcome was inactive.

Consider `O=C(O)c1nc(Cl)ccc1Cl`, for which the call was inactive.

Take `Cc1cc(Cl)ccc1OCC(=O)O`: the result was inactive.

In the case of `Oc1ccccc1-c1ccccc1`, the molecule was classed as inactive.

On to `CCOC(=O)C(Cl)Cc1cc(-n2nc(C)n(C(F)F)c2=O)c(F)cc1Cl` (centres undefined), for which the molecule was classed as inactive.

In the case of `CCOc1cc(Oc2ccc(C(F)(F)F)cc2Cl)ccc1[N+](=O)[O-]`, the result was inactive.

As to `CCNc1nc(Cl)nc(NCC)n1`, the molecule was called inactive.

In the case of `CCON=C(CC)C1=C(O)CC(c2c(C)cc(C)cc2C)CC1=O` (centres undefined), the call was inactive.

On to `COC(=O)C(C)Oc1ccc(Oc2ccc(Cl)cc2Cl)cc1` (centres undefined), for which the outcome was inactive.

`C=CC1(C)OC(=O)N(c2cc(Cl)cc(Cl)c2)C1=O` (centres undefined): the molecule was called inactive.

`CC1COC(Cn2cncn2)(c2ccc(Oc3ccc(Cl)cc3)cc2Cl)O1` (centres undefined): the molecule was called inactive.

`C=CCC1=C(C)[C@@H](OC(=O)[C@@H]2[C@@H](C=C(C)C)C2(C)C)CC1=O`: the molecule was called inactive.

On to `COc1cnc(OC)n2nc(NS(=O)(=O)c3c(OCC(F)F)cccc3C(F)(F)F)nc12`, for which the outcome was inactive.

`CCCCC(CC)COC(=O)c1ccccc1C(=O)OCC(CC)CCCC` (centres undefined): the molecule was classed as inactive.

Consider `COc1ccc(C(c2ccc(OC)cc2)C(Cl)(Cl)Cl)cc1`, for which the molecule was called inactive.

`COC(=O)C=C(C)OP(=O)(OC)OC`: the outcome was inactive.

For the molecule `CCCCNC(=O)OCC#CI`, the result was inactive.

Turning to `CCCCOC(=O)c1ccccc1C(=O)OCCCC`, the result was inactive.
